From PubChem BioAssay (Tox21)
Records with an inconclusive call do not appear. Active and inactive are the calls of the source. Unless noted, calls come from the whole dose curve; as a rule, active = well fitted curve in the direction sought with a large enough effect in the repeat runs; inconclusive = weak or mixed curves; inactive = no such curve, though single readings can be large; an effect the other way counts as inactive or inconclusive.

Legend:
[1] = target: Thyrotropin receptor (Homo sapiens) (UniProt P16473); experiment: qHTS assay to identify small molecule antagonists of the thyroid stimulating hormone receptor (TSHR) signaling pathway (AID 1259385; calls by dose curve; note: nearly all actives have a fitted effect of over 20% in size)
Summary of the method: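 TSHR-HEK293 cells were plated and held 18 h at 37C/5% CO2, then given compound plus Ro20-1724 and stimulated with TSH at 1.5 ng/mL final. After 30 min at room temperature, cAMP was detected with cAMP-d2/anti-cAMP-cryptate (1 h) by fluorescence.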

[2] = qHTS assay to identify small molecule agonists of the estrogen receptor alpha (ER-alpha) signaling pathway in the presence of an antagonist - cell viability counter screen (AID 1259386);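 note: series mostly up to about 92 µM; cells exposed to compounds for 22 h at 37 °C before the viability read; nearly all actives have a fitted effect of over 30% in size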
Summary of the method: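 In this counter screen, compound effects on VM7Luc4E2 viability were tested in the presence of the antagonist ICI-182,780 at 10.0nM final. Compounds were dosed at 15 concentrations, exposure lasted 22hr, and the CellTiter-Fluor signal was read.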

[3] = qHTS assay to identify small molecule antagonists of the progesterone receptor (PR) signaling pathway - cell viability counter screen (AID 1346798); note: series mostly up to about 92 µM; nearly all actives have a fitted effect of over 50% in size
Summary of the method: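 Measures cytotoxicity in parallel with the PR antagonist reporter read: HEK293T PR-UAS-bla cells get compound and R5020 for 16 hr, and remaining viable cells are quantified by CellTiter-Glo luminescence.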

[4] = qHTS assay to identify small molecule agonists of the progesterone receptor (PR) signaling pathway - cell viability counter screen (AID 1346799; calls by dose curve; note: nearly all actives have a fitted effect of over 45% in size)
Summary of the method: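 Using the same plates as the PR reporter screen, HEK293T PR-UAS-bla cells received compounds for 16 hr at 37C and were then lysed with CellTiter-Glo; luminescence was read 30 min later at room temperature.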

[5] = qHTS assay to identify small molecule antagonists of the TGF-beta/Smad signaling pathway - cell viability counter screen (AID 1346824); note: nearly all actives have a fitted effect of over 50% in size
Summary of the method: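 SBE-bla HEK 293T cells were plated overnight at 37 C, then given compounds in DMSO plus TGF-beta1 (added as 0.25 ng/mL solution) for 5 hr. After the bla read, CellTiter-Glo was added to the same wells and luminescence read after 30 min at room temperature.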

[6] = qHTS assay to identify small molecule agonists of the TGF-beta/Smad signaling pathway - cell viability counter screen (AID 1346829); note: top concentration of the series differs between compounds; nearly all actives have a fitted effect of over 45% in size
Summary of the method: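 In parallel with the Smad reporter read, viability of HEK 293T cells stably carrying SBE-bla is quantified by ATP luminescence following 5 hr compound treatment.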

[7] = qHTS assay to identify small molecule agonists of the TGF-beta/Smad signaling pathway (AID 1346859; active = well fitted activation curve with a large enough effect in the signal ratio in the repeat runs, not every such curve was filed as active; the % refers to the signal ratio; note: series mostly up to about 77 µM)
Summary of the method: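 Beta-lactamase reporter activity downstream of Smad binding elements was measured in stably transfected HEK 293T cells; compounds were incubated for 5 hr, substrate for 2 hr at room temperature.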

[8] = Human pregnane X receptor (PXR) small molecule agonists, qHTS cell viability counter screen (AID 1346977); note: nearly all actives have a fitted effect of over 50% in size
Summary of the method: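 After a 5hr pre-incubation, PXR-Luc HepG2 cells received compounds plus positive control in DMSO and were kept 24hr at 37C. Cell viability was quantified by fluorescence from CellTiter-Fluor added for the final hour.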

[9] = Caspase-3/7 induction in HepG2 cells by small molecules, qHTS assay (AID 1346978); note: nearly all actives have a fitted effect of over 15% in size
Summary of the method: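 Wild-type HepG2 cells (2,000/well) were settled 5 h at 37 C, 5% CO2, then exposed to compounds in DMSO for 17 h. Caspase-3/7 activity was read by luminescence 30 min after adding Caspase-Glo 3/7 reagent at room temperature.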

[10] = Caspase-3/7 induction in CHO-K1 cells by small molecules, qHTS cell viability counter screen (AID 1346979); note: nearly all actives have a fitted effect of over 35% in size
Summary of the method: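 Multiplexed with Caspase-Glo 3/7 in CHO-K1 cells, this counter screen added CellTiter-Fluor after 16hr of compound exposure and recorded fluorescence 1hr later.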

[11] = Caspase-3/7 induction in CHO-K1 cells by small molecules, qHTS assay (AID 1346980); note: nearly all actives have a fitted effect of over 15% in size
Summary of the method: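 Wild-type cells were seeded at 1,500 per well and settled 5 hr at 37 C, 5% CO2, then exposed to DMSO-dissolved compounds for 17 hr. Caspase-Glo 3/7 reagent was added, and luminescence was read after 30min at room temperature.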

[12] = Caspase-3/7 induction in HepG2 cells by small molecules, qHTS cell viability counter screen (AID 1346981); note: series mostly up to about 92 µM; nearly all actives have a fitted effect of over 30% in size
Summary of the method: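 In this quantitative HTS counter screen, compounds delivered in DMSO were left on unmodified HepG2 cells for 16 hr at 37 C. Viability was then determined fluorometrically with CellTiter-Fluor, in parallel with caspase-3/7 induction in the same wells.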

[13] = target: Nuclear receptor subfamily 1 group I member 2 (Homo sapiens) (UniProt O75469); experiment: Human pregnane X receptor (PXR) small molecule agonists, qHTS assay (AID 1346982); note: nearly all actives have a fitted effect of over 35% in size
Summary of the method: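 Reporter HepG2 cells expressing PXR-Luc are cultured in charcoal-stripped FBS (5%), treated with compounds for 24 hr at 37 C, and assayed by ONE-Glo luminescence after 30 min at room temperature.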

[14] = target: Nuclear receptor subfamily 1 group I member 2 (Homo sapiens) (UniProt O75469); experiment: CYP3A4 induction through human pregnane X receptor (PXR) by small molecules, qHTS assay (AID 1346984); note: nearly all actives have a fitted effect of over 40% in size
Summary of the method: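 Induction measured in HepG2-based DPX-2 cells co-expressing human PXR and a CYP3A4 promoter-driven luciferase. After a 24-hour compound exposure, cells received CYP3A4 luciferin substrate at 3uM final for 3 hours, and light output was then recorded.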

[15] = target: Nuclear receptor subfamily 1 group I member 2 (Homo sapiens) (UniProt O75469); experiment: Human pregnane X receptor (PXR) activation by small molecules, qHTS assay (AID 1346985); note: nearly all actives have a fitted effect of over 40% in size
Summary of the method: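 DPX-2 cells (HepG2 co-transfected with a PXR response element and a CYP3A4-promoter luciferase construct) were seeded at 2,000 per well, rested 5 hr at 37C, then exposed to DMSO-dissolved compounds for 24 hr. Activation was read as luciferase luminescence.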

[16] = target: Thyrotropin-releasing hormone receptor (Homo sapiens) (UniProt P34981); experiment: qHTS assay to identify small molecule antagonists of the thyrotropin-releasing hormone receptor (TRHR) signaling pathway (AID 1346877; active = well fitted inhibition curve with a large enough effect in the repeat runs, not every such curve was filed as active; note: series mostly up to about 51 µM)
Summary of the method: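 Kinetic fluorescence (3 min, 1 s resolution) following stimulation with TRH at 1 nM final; HEK293 cells bearing human TRHR; 5 min compound preincubation at RT; concentration-response over 15 points, triplicates.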

[17] = target: Progesterone receptor (Homo sapiens) (UniProt P06401); experiment: qHTS assay to identify small molecule antagonists of the progesterone receptor (PR) signaling pathway (AID 1346795; active = well fitted inhibition curve with a large enough effect in the signal ratio in the repeat runs, not every such curve was filed as active; the % refers to the signal ratio)
Summary of the method: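 Screening used a GripTite HEK293T line with PR-responsive UAS-beta-lactamase. Cells were challenged with compound in the presence of 1 nM R5020 final for 16 hr at 37C; B/G FRET substrate, 2 hr room temperature, fluorescence.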

[18] = target: Thyrotropin-releasing hormone receptor (Homo sapiens) (UniProt P34981); experiment: qHTS assay to identify small molecule agonists of the thyrotropin-releasing hormone receptor (TRHR) signaling pathway (AID 1346891; calls by dose curve;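 note: HEK293 cells expressing TRHR with calcium dye readout; series mostly up to about 58 µM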)
Summary of the method: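 Overnight-plated (18 h, 37 °C, 5% CO2) TRHR-Hek293 cells; 2 h calcium dye at 37 °C; compound in DMSO; 3-min kinetic fluorescence read.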
% is set by controls: 0 for no effect and ±100 for the full control effect.

Sequence of Thyrotropin receptor (Homo sapiens) (P16473 whole entry, looked up): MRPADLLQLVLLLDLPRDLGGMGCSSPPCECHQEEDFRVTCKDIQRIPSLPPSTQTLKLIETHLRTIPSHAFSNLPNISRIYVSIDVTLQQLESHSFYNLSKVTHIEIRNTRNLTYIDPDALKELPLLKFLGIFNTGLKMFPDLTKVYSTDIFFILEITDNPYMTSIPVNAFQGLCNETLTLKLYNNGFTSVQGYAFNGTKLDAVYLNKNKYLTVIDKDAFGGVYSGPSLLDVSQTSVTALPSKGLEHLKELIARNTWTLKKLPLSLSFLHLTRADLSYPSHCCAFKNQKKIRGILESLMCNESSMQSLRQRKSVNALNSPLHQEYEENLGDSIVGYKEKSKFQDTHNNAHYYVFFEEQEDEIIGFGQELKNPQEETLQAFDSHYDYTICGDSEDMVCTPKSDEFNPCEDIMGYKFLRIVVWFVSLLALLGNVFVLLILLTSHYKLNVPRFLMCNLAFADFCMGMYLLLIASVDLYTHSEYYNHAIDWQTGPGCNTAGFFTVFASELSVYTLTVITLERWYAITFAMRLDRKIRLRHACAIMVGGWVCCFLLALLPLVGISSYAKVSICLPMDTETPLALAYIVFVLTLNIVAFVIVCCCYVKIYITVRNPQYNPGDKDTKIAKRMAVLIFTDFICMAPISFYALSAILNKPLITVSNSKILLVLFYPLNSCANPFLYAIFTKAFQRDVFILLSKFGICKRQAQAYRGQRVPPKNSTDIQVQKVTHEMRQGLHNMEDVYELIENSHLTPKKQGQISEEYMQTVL
Sequence of Thyrotropin-releasing hormone receptor (Homo sapiens) (P34981 whole entry, looked up): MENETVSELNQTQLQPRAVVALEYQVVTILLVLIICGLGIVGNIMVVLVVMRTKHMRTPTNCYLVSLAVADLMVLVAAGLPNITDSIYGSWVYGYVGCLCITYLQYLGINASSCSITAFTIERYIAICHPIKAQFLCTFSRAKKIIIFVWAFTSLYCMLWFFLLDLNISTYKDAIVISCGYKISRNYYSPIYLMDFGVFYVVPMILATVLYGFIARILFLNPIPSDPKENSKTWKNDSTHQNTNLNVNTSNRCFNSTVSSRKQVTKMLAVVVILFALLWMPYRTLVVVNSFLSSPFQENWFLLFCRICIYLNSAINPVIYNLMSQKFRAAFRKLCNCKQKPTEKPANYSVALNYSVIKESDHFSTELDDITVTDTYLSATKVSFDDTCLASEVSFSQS
Sequence of Progesterone receptor (Homo sapiens) (P06401 whole entry, looked up): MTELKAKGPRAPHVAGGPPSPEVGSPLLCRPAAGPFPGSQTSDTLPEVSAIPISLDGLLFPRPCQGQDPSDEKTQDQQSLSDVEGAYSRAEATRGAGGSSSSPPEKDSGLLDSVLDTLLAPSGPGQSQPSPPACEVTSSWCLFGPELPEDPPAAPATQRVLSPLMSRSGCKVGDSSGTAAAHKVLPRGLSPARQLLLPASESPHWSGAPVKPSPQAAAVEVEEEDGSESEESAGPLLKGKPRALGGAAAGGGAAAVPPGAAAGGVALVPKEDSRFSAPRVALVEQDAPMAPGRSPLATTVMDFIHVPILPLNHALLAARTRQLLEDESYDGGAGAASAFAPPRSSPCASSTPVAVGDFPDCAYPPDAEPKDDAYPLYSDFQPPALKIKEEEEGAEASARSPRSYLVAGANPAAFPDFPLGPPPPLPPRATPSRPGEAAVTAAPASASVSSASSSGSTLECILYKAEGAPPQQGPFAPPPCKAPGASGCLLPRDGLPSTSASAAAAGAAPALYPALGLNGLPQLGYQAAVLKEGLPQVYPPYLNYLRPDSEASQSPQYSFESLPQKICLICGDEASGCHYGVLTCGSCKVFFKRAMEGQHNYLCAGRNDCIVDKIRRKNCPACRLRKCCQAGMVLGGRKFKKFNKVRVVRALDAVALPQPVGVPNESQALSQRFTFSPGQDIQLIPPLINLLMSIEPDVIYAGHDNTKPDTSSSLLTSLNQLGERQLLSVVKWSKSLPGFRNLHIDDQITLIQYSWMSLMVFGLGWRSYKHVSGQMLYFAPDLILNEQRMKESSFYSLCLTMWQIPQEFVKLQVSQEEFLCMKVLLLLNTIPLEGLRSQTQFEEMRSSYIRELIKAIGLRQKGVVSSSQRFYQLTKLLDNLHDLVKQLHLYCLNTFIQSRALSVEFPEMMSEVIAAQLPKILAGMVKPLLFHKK
Sequence of Nuclear receptor subfamily 1 group I member 2 (Homo sapiens) (O75469 whole entry, looked up): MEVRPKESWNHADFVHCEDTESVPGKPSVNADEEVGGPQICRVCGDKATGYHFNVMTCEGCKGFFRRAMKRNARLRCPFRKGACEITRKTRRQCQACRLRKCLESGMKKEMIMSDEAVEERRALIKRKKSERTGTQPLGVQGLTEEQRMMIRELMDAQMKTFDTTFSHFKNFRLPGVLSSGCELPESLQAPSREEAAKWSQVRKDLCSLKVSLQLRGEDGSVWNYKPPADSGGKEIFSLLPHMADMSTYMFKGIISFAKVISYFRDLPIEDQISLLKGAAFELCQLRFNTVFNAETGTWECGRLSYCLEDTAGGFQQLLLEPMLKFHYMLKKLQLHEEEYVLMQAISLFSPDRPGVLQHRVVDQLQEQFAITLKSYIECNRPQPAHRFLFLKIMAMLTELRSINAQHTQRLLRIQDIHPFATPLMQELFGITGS

C[C@](N)(Cc1ccc(O)cc1)C(=O)O
inactive: activity change, negative = inhibition [1] 1.98% [at 8.39 µM] | activity change, negative = cytotoxicity [2] 3.17% [at 8.39 µM] | activity change, negative = cytotoxicity [3] 2.75% [at 8.39 µM] | activity change, negative = cytotoxicity [4] 2.57% [at 8.39 µM] | viability change, negative = cytotoxic [5] 15.7% [at 6.97 µM] | activity change, negative = cytotoxicity [6] 0.568% [at 6.97 µM] | activation [7] 2.67% [at 6.97 µM] | activity change, negative = cytotoxicity [8] -1.21% [at 8.39 µM] | caspase activation [9] -1.17% [at 8.39 µM] | activity change, negative = cytotoxicity [10] -0.609% [at 8.39 µM] | caspase-3/7 activation [11] 0.841% [at 8.39 µM] | activity change, negative = cytotoxicity [12] -1.6% [at 8.39 µM] | activation [13] -9.59% [at 8.39 µM] | Potency [14] | Potency [15]

Cc1ccc(Cl)cc1Cl
inactive: Potency [1] | Potency [2] | Potency [3] | Potency [4] | Potency [5] | outcome [6] | outcome [7] | outcome [16] | Potency [8] | Potency [9] | Potency [10] | outcome [11] | Potency [12] | Potency [13]

COCCc1ccc(OCC(O)CNC(C)C)cc1 (stereo unspecified)
inactive: Potency [1] | Potency [2] | Potency [17] | Potency [3] | Potency [4] | Potency [5] | outcome [6] | outcome [7] | Potency [8] | Potency [9] | Potency [10] | Potency [12]

CN1CCCC1
inactive: Potency [1] | Potency [2] | Potency [17] | Potency [4] | Potency [5] | outcome [6] | outcome [7] | outcome [16] | Potency [8] | Potency [9] | Potency [10] | outcome [11] | Potency [12] | Potency [13]

Cc1sccc1Br
inactive: Potency [1] | Potency [2] | Potency [3] | Potency [4] | Potency [5] | outcome [6] | outcome [7] | outcome [16] | outcome [18] | Potency [8] | Potency [9] | Potency [10] | outcome [11] | Potency [12] | Potency [13]

O=C1CC2CC1C1CCCC21 (stereo unspecified)
inactive: Potency [1] | Potency [2] | Potency [17] | Potency [3] | Potency [4] | Potency [5] | outcome [6] | outcome [7] | outcome [16] | Potency [8] | Potency [9] | Potency [10] | outcome [11] | Potency [12]

NCCCNCCSP(=O)(O)O
inactive: activity change, negative = inhibition [1] -3.62% [at 8.39 µM] | activity change, negative = cytotoxicity [2] -0.352% [at 8.39 µM] | activity change, negative = cytotoxicity [3] 1.3% [at 8.39 µM] | activity change, negative = cytotoxicity [4] 17.5% [at 8.39 µM] | viability change, negative = cytotoxic [5] 10.3% [at 6.97 µM] | activity change, negative = cytotoxicity [6] -10% [at 6.97 µM] | activation [7] 0.256% [at 6.97 µM] | activity, negative = inhibition [16] 2.65% [at 4.65 µM] | activation [18] -0.402% [at 5.23 µM] | activity change, negative = cytotoxicity [8] 7.22% [at 8.39 µM] | caspase activation [9] -1.36% [at 8.39 µM] | activity change, negative = cytotoxicity [10] 5.53% [at 8.39 µM] | caspase-3/7 activation [11] 0.0901% [at 8.39 µM] | activity change, negative = cytotoxicity [12] 1.15% [at 8.39 µM] | activation [13] -4.2% [at 8.39 µM]

CCCCNC(=O)NCCCC
inactive: Potency [1] | Potency [2] | Potency [17] | Potency [3] | Potency [4] | outcome [6] | outcome [7] | outcome [16] | outcome [18] | Potency [8] | Potency [9] | Potency [12] | Potency [13]

CCCN1CCCC[C@H]1C(=O)Nc1c(C)cccc1C
inactive: Potency [1] | Potency [2] | Potency [3] | Potency [4] | Potency [5] | outcome [6] | outcome [7] | outcome [16] | outcome [18] | Potency [8] | Potency [9] | Potency [10] | outcome [11] | Potency [12]
